Assay outcomes: PubChem, National Center for Advancing Translational Sciences (NCATS)
Sfp inh: qHTS Assay for Inhibitors of Bacillus subtilis Sfp phosphopantetheinyl transferase (PPTase) | 4'-phosphopantetheinyl transferase ffp (Bacillus subtilis), Q9F4F7 | Biochemical Sfp PPTase activity, qHTS | Potency, µM, without a hit: largest response in the series, negative = inhibition, actives largely listed as inhibitors | 3.5% of 310,000 active;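 also: the enzyme is Sfp with the accession as filed and its product quenches rhodamine fluorescence; 0% = enzyme reaction without inhibitor and -100% = no enzyme wells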
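Fluorescence-quenching assay with 15 nM Sfp, 5 uM rhodamine-CoA and 12.5 uM BHQ-2-labelled ybbR peptide in pH 7.6 Hepes/MgCl2 buffer. Enzyme was pre-incubated with compound for 15 min at room temperature. Rate was taken from the 30-min fluorescence change (525/598 nm).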
JMJD2A Tudor inh: qHTS Assay for Inhibitors of JMJD2A-Tudor Domain; Lysine-specific demethylase 4A (Homo sapiens), O75164; AlphaScreen JMJD2A-Tudor / H3K4me3 peptide binding; Potency, µM (doses to about 114 µM), for inactives: at the top dose activity change, negative = inhibition, hits mostly inhibitors; 4.4% of 390,000 active; also: % is scaled to controls: 0 for no effect and ±100 for the full control effect; nearly all actives have a fitted effect of over 50% in size
BAZ2B inh: qHTS Assay for Inhibitors of BAZ2B; AID 504333, 2011; Potency, µM (titrated, usually from 114 µM), inactives show top-dose activity change, negative = inhibition, most hits filed as inhibitors; 4.4% of 360,000 active; AlphaScreen BAZ2B-H3K14Ac peptide displacement; Bromodomain adjacent to zinc finger domain protein 2B (Homo sapiens), Q9UIF8; also: % is scaled to controls: 0 for no effect and ±100 for the full control effect; nearly all actives have a fitted effect of over 60% in size
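Compounds, titrated to a top concentration of 110 uM, were incubated 30 min at room temperature with preformed BAZ2B/acetyl-K14 H3 peptide complex (50 nM each). Proximity signal was measured by AlphaScreen after 20 min with beads.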
G9a inh: qHTS Assay for Inhibitors of Histone Lysine Methyltransferase G9a; G9a H3K9 monomethylation, AlphaScreen, 2 h; Potency, µM (highest dose often 102 µM), inactives show at the highest dose activity, negative = inhibition, most hits filed as inhibitors; AID 504332, 2011; 8.8% of 350,000 active; also: % is scaled to controls: 0 for no effect and ±100 for the full control effect; nearly all actives have a fitted effect of over 75% in size
Target sequence (Q96KQ7 913-1193 limits assumed): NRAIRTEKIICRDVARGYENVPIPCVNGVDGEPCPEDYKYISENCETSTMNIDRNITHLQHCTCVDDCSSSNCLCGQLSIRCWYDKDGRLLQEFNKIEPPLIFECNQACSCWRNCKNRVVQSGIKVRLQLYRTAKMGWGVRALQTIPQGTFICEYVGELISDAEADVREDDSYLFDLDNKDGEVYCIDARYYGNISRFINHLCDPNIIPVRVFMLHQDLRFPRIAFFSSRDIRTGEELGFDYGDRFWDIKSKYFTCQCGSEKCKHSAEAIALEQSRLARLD
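AlphaScreen detection with an anti-monomethyl H3K9 antibody quantified product after a 2 h room-temperature reaction containing 500 nM biotinylated H3K9 peptide, 20 µM SAM and 20 nM enzyme, which had been preincubated 15 min with compound.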
HP1b binding inh: HTS for Inhibitors of HP1-beta Chromodomain Interactions with Methylated Histone Tails | AlphaScreen HP1-beta / biotin-H3K9me3 peptide binding | 0.56% of 390,000 active | Chromobox protein homolog 1 (Homo sapiens), P83916 | Potency, µM (highest dose often 114 µM), for inactives: top-dose activity change, negative = inhibition, actives largely listed as inhibitors | AID 540317, 2011; also: nearly all actives have a fitted effect of over 70% in size
Target sequence (P83916 whole entry, looked up): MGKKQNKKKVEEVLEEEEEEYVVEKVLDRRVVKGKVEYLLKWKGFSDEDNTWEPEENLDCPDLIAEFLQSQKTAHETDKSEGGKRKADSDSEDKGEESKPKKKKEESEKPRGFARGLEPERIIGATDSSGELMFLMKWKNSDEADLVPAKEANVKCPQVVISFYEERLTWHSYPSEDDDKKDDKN
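HP1-beta protein (50 nM final) preincubated 30 min at room temperature with biotinylated H3(1-18)K9me3 peptide (50 nM) in PBS pH 7.4, 0.01% Tween-20, then compound added for 30 min. AlphaScreen streptavidin donor/nickel chelate acceptor beads (10 ug/mL final), 30 min dark, luminescence read.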
Starred values were filed as active, the others as inactive; ? = inconclusive; / = no result given; [ ] = dose if it differs, or a comment. Compounds with a hit are over-represented: about 12% of the library has one in this group of screens. Calls follow the shape of the dose curve; as a rule, active = well fitted curve in the direction sought with a large enough effect; inconclusive = small, poorly fitted or top-dose-only effect, or another doubt; inactive = no such curve, though single readings can be large; an effect the other way counts as inactive or inconclusive. Potency is read from the fitted curve at half-maximal effect.

SMILES	Sfp inh	JMJD2A Tudor inh	BAZ2B inh	G9a inh	HP1b binding inh
CCOC(=O)c1[nH]c(C)c(CCC(=O)Nc2cccc(C(F)(F)F)c2)c1C	/	-23%	0%	-2%[59 µM]	16%[57 µM]
CC(C)(C)C(CCl)C(=O)NN=C(c1ccccc1)c1ccccc1 (stereo unspecified)	/	100µM*	?	-29%[2.33 µM]	49%
O=C(O)c1cc(Br)ccn1	35µM*	3.2µM*	/	16µM*	7%
CC1CCCN(CCCNC(=O)Cn2ncc3c([nH]c4ccccc43)c2=O)C1 (stereo unspecified)	/	-20%	-18%	6%[59 µM]	20%
CC1(C)CCCN(C(=O)c2coc(=O)c(Br)c2)C1	-4%	18µM*	20µM*	/	-95%
Cc1ccc(NC(=O)CCc2nnc3n(C)c(=O)c4sccc4n23)cc1C	/	-7%	1%	-25%[59 µM]	19%
CCOc1cc(C(=O)Nc2ccc(S(=O)(=O)Nc3nnc(CC)s3)cc2)cc(OCC)c1OCC	-4%	25µM*	-1%	?	44%
Clc1ccccc1OCCCCN1CCNCC1	?	3.2µM*	28µM*	/	?
COc1cccc(-c2c(C(=O)O)cc(O)c3ccc(OC)cc23)c1	/	-7%	/	/	30%[57 µM]
CCC(C)/C(C)=N/NC(=O)c1cn(-c2ccccc2)nc1-c1ccccc1 (stereo unspecified)	9%	-26%	5%	35%[59 µM]	18%
O=C(O)C1Nc2c(Cl)cc(Cl)c(Cl)c2C2C=CCC12 (stereo unspecified)	/	56µM*	/	/	?
CNC1C(O)[C@@H]2OC(O[C@@H]3C(O)C(O)C(N)C[C@H]3N)C(N)C[C@H]2O[C@H]1O[C@@H]1OC(CO)C(N)C(O)C1O (stereo partly specified)	5%	/	/	-32%[2.33 µM]	/
CCOC(=O)C1=C(C)N=c2s/c(=C\c3ccc(OC(C)=O)c(OCC)c3)c(=O)n2C1/C=C/c1ccccc1 (stereo unspecified)	45µM*	45µM*	2%	-1%[59 µM]	3%
Cc1ccc(-c2nn(CCC(=O)O)cc2/C=C\C(=O)c2ccc(Br)cc2)cc1	-3%	?	?	25µM*	24%
CS(=O)(=O)/C=C/c1nc(Nc2cc(F)cc(F)c2)c2ncn(CC(F)F)c2n1	/	-19%	/	/	/
COc1cc(NC(=O)c2c(C)oc3c2C2=NCCN2C=N3)cc(OC)c1OC	/	-32%	-28%	5%[59 µM]	?
Cc1cc(C)cc(OCCSc2nc3ccc(NC(=O)c4ccc5c(c4)OCO5)cc3s2)c1	/	-17%	-2%	8%[59 µM]	31%
CCOc1ccc(NC(=O)c2ccc3[nH]c(=O)c(=O)[nH]c3c2)cc1	8%	-16%	-17%	-3%	9%[57 µM]
CCCC1(c2ccccc2)NC(=O)N(CC(=O)N(C)Cc2c(F)cccc2Cl)C1=O (stereo unspecified)	11%	25µM*	-13%	18%[59 µM]	-12%
CNC(=S)N(CCc1c(C)[nH]c2ccc(Cl)cc12)Cc1cccnc1	-12%	?	71µM*	6%[2.33 µM]	-12%
O=C(NC(=S)Nc1cccnc1)c1cccc(Br)c1	2%	-19%	-16%	35µM*	-19%
COc1ccccc1-c1ocnc1C(=O)N1CCN(C(=O)C(c2ccccc2)c2ccccc2)CC1	89µM*	-14%	-1%	-2%[59 µM]	-12%
COc1ccccc1NC(=S)N1CCn2cccc2C1c1cccnc1 (stereo unspecified)	8%	-22%	-33%	56µM*	0%
CN(CC(=O)Nc1ccc(N2CCOCC2)cc1)CC(=O)Nc1ccc(N2CCOCC2)cc1	-7%	-29%	-12%	?	27%
Cc1ccc(OCCC(=O)OCC(=O)Nc2ccc3c(c2)OCO3)cc1	/	-20%	-2%	-29%	30%
CNc1ccc(C(=O)Oc2cc(O/N=[N+](\[O-])N(C)C)c([N+](=O)[O-])cc2[N+](=O)[O-])cc1	?	?	/	/	-1%
O=c1oc2ccccc2c(N2CCCCC2)c1CN1CCCC1	14%	4%	6%	11%[59 µM]	23%
